Results filed as inconclusive are left out. The source made the active and inactive calls. How the source made its calls, unless noted: active means hit-call score of the fitted dose curve at least 0.9, where 1 is the maximum; inconclusive means response in the unintended direction; inactive means score below 0.9.
Tests used:
[1] = TOX21_p53_BLA_p2_viability: Viability Assessment in the Tox21 HCT-116 p53 Agonism Beta-lactamase Assay, Phase 2 (AID 2283591);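 further: compound exposure lasted 16 h at 37 °C; actives lower the ATP signal meaning cytotoxicity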
Summary of the method: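 HCT-116 p53-bla cells (4000/well) rested 5 h at 37C, then received compounds in DMSO (217-fold dilution) for 16 h at 37C, 5% CO2. After the CCF4 read, CellTiter-Glo was added; ATP luminescence was read after 30 min at room temperature.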

[2] = target: Cellular tumor antigen p53 (Homo sapiens) (UniProt P04637); experiment: TOX21_p53_BLA_p2_ratio: Tox21 HCT-116 p53 Agonism Beta-lactamase Assay, Ratio, Phase 2 (AID 2283592)
Chain of Cellular tumor antigen p53 (Homo sapiens) (P04637 whole entry, looked up): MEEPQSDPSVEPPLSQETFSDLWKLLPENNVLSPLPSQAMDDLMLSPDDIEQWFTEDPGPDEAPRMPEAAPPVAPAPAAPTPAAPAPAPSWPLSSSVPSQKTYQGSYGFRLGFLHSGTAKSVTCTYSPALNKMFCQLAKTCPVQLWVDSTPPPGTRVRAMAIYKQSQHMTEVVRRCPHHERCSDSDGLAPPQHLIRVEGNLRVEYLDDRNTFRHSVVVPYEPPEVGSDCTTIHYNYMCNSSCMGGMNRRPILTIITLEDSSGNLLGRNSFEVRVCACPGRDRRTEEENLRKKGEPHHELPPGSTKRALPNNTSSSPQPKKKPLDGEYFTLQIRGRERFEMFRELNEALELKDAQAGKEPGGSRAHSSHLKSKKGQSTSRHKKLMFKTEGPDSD
Summary of the method: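 HCT116 cells carrying a p53-responsive beta-lactamase reporter were plated, incubated 5 h at 37C, then dosed with compounds in DMSO (217-fold dilution) for 16 h. CCF4-AM substrate was added for 2 h at room temperature; the 460/530 nm emission ratio gave gain-of-signal activity relative to DMSO.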

[3] = TOX21_p53_BLA_p3_viability: Viability Assessment in the Tox21 HCT-116 p53 Agonism Beta-lactamase Assay, Phase 3 (AID 2283593);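 further: cells exposed to compound for 16 h before reading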
Summary of the method: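 HCT-116 cells (4000/well) rested 5 h at 37C, then got DMSO compounds by pin tool (217-fold dilution) for 16 h at 37C, 5% CO2. After the bla read, CellTiter-Glo was added and luminescence read at 30 min, room temperature.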

[4] = target: Cellular tumor antigen p53 (Homo sapiens) (UniProt P04637); experiment: TOX21_p53_BLA_p3_ratio: Tox21 HCT-116 p53 Agonism Beta-lactamase Assay, Ratio, Phase 3 (AID 2283596)
Summary of the method: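 HCT116 p53-bla cells (4000/well) given compound in DMSO (217-fold dilution) after 5 h, incubated 16 h at 37C. CCF4-AM substrate 2 h at room temperature; 460/530 nm emission ratio, gain fitted against DMSO.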

[5] = TOX21_p53_BLA_p4_viability: Viability Assessment in the Tox21 HCT-116 p53 Agonism Beta-lactamase Assay, Phase 4 (AID 2283597);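 further: hits lower the luminescence signal meaning cytotoxicity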
Summary of the method: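 HCT116 p53-bla cells (4000/well) rested 5 h at 37C, then received compounds in DMSO (217-fold dilution) for 16 h at 37C, 5% CO2. CellTiter-Glo was added after the CCF4-AM read, and luminescence was read after 30 min at room temperature.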

[6] = target: Cellular tumor antigen p53 (Homo sapiens) (UniProt P04637); experiment: TOX21_p53_BLA_p5_ratio: Tox21 HCT-116 p53 Agonism Beta-lactamase Assay, Ratio, Phase 5 (AID 2283599)
Summary of the method: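 HCT-116 cells carrying a p53-inducible beta-lactamase reporter were seeded at 4000 cells/well and dosed after 5 h with compound in DMSO (217-fold dilution). After 16 h at 37C, CCF4-AM substrate was added for 2 h, and the 460/530 nm emission ratio was scored as gain-of-signal versus DMSO.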

[7] = target: Cellular tumor antigen p53 (Homo sapiens) (UniProt P04637); experiment: TOX21_p53_BLA_p4_ratio: Tox21 HCT-116 p53 Agonism Beta-lactamase Assay, Ratio, Phase 4 (AID 2283601)
Summary of the method: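 HCT116 cells carrying an inducible beta-lactamase reporter were plated at 4000 cells/well, rested 5 h, then exposed to compounds in DMSO (217-fold dilution) for 16 h at 37C. CCF4-AM substrate was loaded 2 h at room temperature; 460/530 nm emission ratio scored gain-of-signal versus DMSO.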

[8] = TOX21_p53_BLA_p5_viability: Viability Assessment in the Tox21 HCT-116 p53 Agonism Beta-lactamase Assay, Phase 5 (AID 2283600)
Summary of the method: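 Cells were plated at 4000/well, rested 5 h at 37C, then given compounds in DMSO (217-fold dilution) for 16 h at 37C, 5% CO2. Following the CCF4-AM beta-lactamase read, CellTiter-Glo was added and luminescence was read after 30 min at room temperature.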

[9] = target: Thyroid hormone receptor alpha (Rattus norvegicus) + Thyroid hormone receptor beta (Rattus norvegicus) (UniProt P18113+P63059); experiment: TOX21_TR_LUC_GH3_Antagonist_Followup: Tox21 GH3 Thyroid Hormone Receptor Antagonism Luciferase Follow-Up Assay (AID 2283942)
Summary of the method: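 Rat pituitary GH3 cells with a TRα/TRβ-driven luciferase reporter, 5 h attachment, then 15 concentrations (92 uM to 5nM final) plus 1.0 nM T3 agonist, 24 h at 37C/5% CO2. ONE-Glo luminescence; signal change fitted against DMSO baseline.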

THRB (gene 7068) [10] = target: THRB (gene 7068) (UniProt P10828); experiment: TOX21_TRB_BLA_Antagonist_Followup_ratio: Tox21 Thyroid Hormone Receptor beta Antagonism Beta-lactamase (BLA) Follow-Up Assay, Ratio (AID 2283958)
Chain of THRB (gene 7068) (P10828 whole entry, looked up, the tested form may be a part): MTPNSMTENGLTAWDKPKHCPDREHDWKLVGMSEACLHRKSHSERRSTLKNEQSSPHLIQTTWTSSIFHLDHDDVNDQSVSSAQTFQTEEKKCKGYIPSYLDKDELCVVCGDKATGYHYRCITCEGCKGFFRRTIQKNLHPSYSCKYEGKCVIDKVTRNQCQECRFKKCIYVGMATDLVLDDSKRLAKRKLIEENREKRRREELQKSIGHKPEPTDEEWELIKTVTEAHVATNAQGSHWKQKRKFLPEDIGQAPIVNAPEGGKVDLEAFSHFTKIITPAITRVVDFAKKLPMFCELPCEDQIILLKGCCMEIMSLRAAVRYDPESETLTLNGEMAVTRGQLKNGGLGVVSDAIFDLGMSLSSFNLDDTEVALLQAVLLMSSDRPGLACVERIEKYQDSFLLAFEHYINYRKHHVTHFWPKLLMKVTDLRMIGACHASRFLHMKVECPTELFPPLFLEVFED
Summary of the method: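 HEK293T TRb-bla (GAL4 DBD + hTRβ LBD), 2% cs-FBS phenol red-free DMEM, 5 h attach; cpds 11-pt triplicate, 18 h 37C; CCF4-AM 2 h RT; 460/530 ratio vs DMSO; CellTiter-Glo viability same wells.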

[11] = TOX21_TRB_BLA_Antagonist_Followup_viability: Viability Assessment in the Tox21 Thyroid Hormone Receptor beta Antagonism Beta-lactamase (BLA) Follow-Up Assay (AID 2283961)
Summary of the method: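 HEK293T cells stably expressing GAL4-DBD/human TRβ-LBD with UAS-bla reporter, 3,000 cells/well in phenol red-free DMEM, 2% charcoal-stripped FBS. Compounds at 11 concentrations in triplicate, 18 h at 37C/5% CO2; viability by CellTiter-Glo luminescence after 30 min at room temperature.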

THRB (gene 7068) [12] = target: THRB (gene 7068) (UniProt P10828); experiment: TOX21_TRB_COA_Antagonist_Followup_ratio: Tox21 Thyroid Hormone Receptor beta Antagonism through Coactivator Recruitment Follow-Up Assay, Ratio (AID 2283967)
Summary of the method: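 Cell-free TR-FRET coactivator recruitment with GST-tagged TRβ LBD (5.0 nM) and fluorescein-labeled SRC-2 peptide (200 nM) detected by terbium anti-GST antibody (2 nM). The 520:495 nm emission ratio was normalized to DMSO (0%) and T3 (100%).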

[13] = target: Retinoic acid receptor RXR-alpha (Homo sapiens) (UniProt P19793); experiment: TOX21_TR_RXR_BLA_Antagonist_Followup_ratio: Tox21 Thyroid Hormone Receptor beta Retinoid X Receptor alpha (RXRa) Antagonism Beta-lactamase (BLA) Follow-Up Assay, Ratio (AID 2283972)
Chain of Retinoic acid receptor RXR-alpha (Homo sapiens) (P19793 whole entry, looked up): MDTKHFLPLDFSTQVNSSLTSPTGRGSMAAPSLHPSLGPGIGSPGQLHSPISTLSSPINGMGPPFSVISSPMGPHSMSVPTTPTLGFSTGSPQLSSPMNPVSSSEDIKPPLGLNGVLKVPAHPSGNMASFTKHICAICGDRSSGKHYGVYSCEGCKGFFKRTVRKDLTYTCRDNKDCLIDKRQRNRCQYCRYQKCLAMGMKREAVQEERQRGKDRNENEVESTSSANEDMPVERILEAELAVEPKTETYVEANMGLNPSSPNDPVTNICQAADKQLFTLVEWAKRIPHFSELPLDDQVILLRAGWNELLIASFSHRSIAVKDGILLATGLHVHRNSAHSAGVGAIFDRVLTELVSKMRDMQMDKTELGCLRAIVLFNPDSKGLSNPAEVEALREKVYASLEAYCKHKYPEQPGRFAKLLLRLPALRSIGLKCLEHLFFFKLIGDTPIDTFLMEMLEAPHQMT
Summary of the method: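 RXRa-UAS-bla HEK293T cells in phenol red-free DMEM with 2% charcoal-stripped FBS; compounds at 11 concentrations in triplicate, 16 h at 37C. LiveBLAzer FRET-B/CCF4-AM substrate 2 h at room temperature; read as 460:530 nm ratio versus DMSO.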

[14] = test system: Brachyury (BRA) Protein Expression, Deisenroth Lab, TBXT (gene 6862); experiment: CCTE_Deisenroth_DEVTOX-GLR_legacy_Bra: (Legacy) CCTE's DevTox GLR-Endo Assay Evaluation of Brachyury (BRA) Protein Expression, Deisenroth Lab (AID 2284329; active means hit-call score of the fitted dose curve at least 0.9, where 1 is the maximum; inactive means score below 0.9)
Summary of the method: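 RUES2-GLR human pluripotent cells differentiated 48 h with two 24-h-interval chemical exposures (1 nM - 200 uM, 10 points); fixed, nuclear-stained, imaged. Bra+ cell percentage (intensity 5x BMAD above pluripotent control median) fitted relative to 0.2% DMSO.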

[15] = CCTE_Deisenroth_DEVTOX-GLR_legacy_CellCount: (Legacy) Viability Assessment in CCTE's DevTox GLR-Endo Assay, Deisenroth Lab (AID 2284331; active means hit-call score of the fitted dose curve at least 0.9, where 1 is the maximum; inactive means score below 0.9); conditions: actives raise or lower the signal
Summary of the method: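 Nuclei count by fluorescence high-content imaging (5 fields/well) after 48 h differentiation of RUES2-GLR cells. Two exposures, 24 h apart; 1 nM - 200 uM series; n=4. Bidirectional fit vs DMSO.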

[16] = test system: SRY-box transcription factor 17 (SOX17) Protein Expression, Deisenroth Lab, SOX17 (gene 64321); experiment: CCTE_Deisenroth_DEVTOX-GLR_legacy_Sox17: (Legacy) CCTE's DevTox GLR-Endo Assay Evaluation of SRY-box transcription factor 17 (SOX17) Protein Expression, Deisenroth Lab (AID 2284341; active means hit-call score of the fitted dose curve at least 0.9, where 1 is the maximum; inactive means score below 0.9); conditions: actives raise or lower the signal
Summary of the method: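 RUES2-GLR human pluripotent cells, seeded 24 h, then differentiated 48 h in defined media with two chemical exposures 24 h apart (1 nM - 200 uM, 10 points). Sox17+ fraction from high-content fluorescence imaging; bidirectional fit versus 0.2% DMSO.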

[17] = test system: SRY-box transcription factor 2 (SOX2) Protein Expression, Deisenroth Lab, SOX2 (gene 6657); experiment: CCTE_Deisenroth_DEVTOX-GLR_legacy_Sox2: (Legacy) CCTE's DevTox GLR-Endo Assay Evaluation of SRY-box transcription factor 2 (SOX2) Protein Expression, Deisenroth Lab (AID 2284346; active means hit-call score of the fitted dose curve at least 0.9, where 1 is the maximum; inactive means score below 0.9)
Summary of the method: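 RUES2-GLR human pluripotent cells seeded 24 h, then differentiated 48 h in defined media with two chemical doses 24 h apart (10-point, 1 nM–200 uM). Fixed, nuclear-stained, imaged; % Sox2+ cells (>5x BMAD over endoderm control median), DMSO-subtracted, fitted upward.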

[18] = test system: SRY-box transcription factor 2 (SOX2) Protein Expression, Deisenroth Lab, SOX2 (gene 6657); experiment: CCTE_Deisenroth_DEVTOX-GLR_Endo_SOX2: CCTE's DevTox GLR-Endo Assay Evaluation of SRY-box transcription factor 2 (SOX2) Protein Expression, Deisenroth Lab (AID 2284412)
Summary of the method: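 RUES2-GLR human pluripotent cells were seeded 24 h, then differentiated 48 h with two chemical exposures 24 h apart. Cells were fixed, nuclei stained and imaged by high-content microscopy. Endpoint is %SOX2+ cells over cell count, minus 0.2% DMSO control; 10-point series 1 nM–200 uM.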

[19] = test system: SRY-box transcription factor 17 (SOX17) Protein Expression, Deisenroth Lab, SOX17 (gene 64321); experiment: CCTE_Deisenroth_DEVTOX-GLR_Endo_SOX17: CCTE's DevTox GLR-Endo Assay Evaluation of SRY-box transcription factor 17 (SOX17) Protein Expression, Deisenroth Lab (AID 2284413; active means hit-call score of the fitted dose curve at least 0.9, where 1 is the maximum; inactive means score below 0.9)
Summary of the method: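 Endpoint: % change in SOX17+ fraction (SOX17+ cells / cell count) vs 0.2% DMSO solvent control. RUES2-GLR reporter cells, 48 h endoderm differentiation, two doses at 24 h intervals, high-content fluorescence imaging, 5 fields/well.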

[20] = test system: Brachyury (BRA) Protein Expression, TBXT (gene 6862); experiment: CCTE_Deisenroth_DEVTOX-GLR_Endo_BRA: CCTE's DevTox GLR-Endo Assay Evaluation of Brachyury (BRA) Protein Expression, Deisenroth Lab (AID 2284417; active means hit-call score of the fitted dose curve at least 0.9, where 1 is the maximum; inactive means score below 0.9)
Summary of the method: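 RUES2-GLR human pluripotent cells, seeded 24 h, then differentiated 48 h in defined media with two chemical exposures 24 h apart (10-point series, 1 nM - 200 uM). Fixed, nuclear-stained, imaged; endpoint is percent BRA+ cells minus 0.2% DMSO control.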

[21] = CCTE_Deisenroth_DEVTOX-GLR_Endo_CellCount: Viability Assessment in CCTE's DevTox GLR-Endo Assay, Deisenroth Lab (AID 2284420; active means hit-call score of the fitted dose curve at least 0.9, where 1 is the maximum; inactive means score below 0.9)
Summary of the method: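 RUES2-GLR human pluripotent cells seeded 24 h, then differentiated 48 h with two chemical exposures at 24 h intervals (10-point, 1 nM - 200 uM). Fixed, nuclear-stained, imaged; nuclei counts give % change in cell count versus 0.2% DMSO.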

[22] = test system: SRY-box transcription factor 2 (SOX2) Protein Expression, Deisenroth Lab, SOX2 (gene 6657); experiment: CCTE_Deisenroth_DEVTOX-GLR_Pluri_SOX2: CCTE's DevTox GLR-Pluri Assay Evaluation of SRY-box transcription factor 2 (SOX2) Protein Expression, Deisenroth Lab (AID 2284428; active means hit-call score of the fitted dose curve at least 0.9, where 1 is the maximum; inactive means score below 0.9)
Summary of the method: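 Human pluripotent RUES2-GLR cells were seeded 24 h, then differentiated 48 h in defined media with two chemical doses at 24-h intervals (10-point, 1 nM–200 uM). Nuclear-stained cells were imaged; SOX2+ cells/cell count gave percent change versus 0.2% DMSO control.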

[23] = test system: Brachyury (BRA) Protein Expression, Deisenroth Lab, TBXT (gene 6862); experiment: CCTE_Deisenroth_DEVTOX-GLR_Pluri_BRA: CCTE's DevTox GLR-Pluri Assay Evaluation of Brachyury (BRA) Protein Expression, Deisenroth Lab (AID 2284429)
Summary of the method: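 Human pluripotent RUES2-GLR cells, seeded 24 h, were differentiated 48 h in defined media with two chemical doses at 24-h intervals (10-point, 1 nM - 200 uM). Readout: percent BRA+ cells by fluorescent reporter imaging, minus 0.2% DMSO control.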

[24] = CCTE_Deisenroth_DEVTOX-GLR_Pluri_CellCount: Viability Assessment in CCTE's DevTox GLR-Pluri Assay Evaluation of Total Cell Counts, Deisenroth Lab (AID 2284430; active means hit-call score of the fitted dose curve at least 0.9, where 1 is the maximum; inactive means score below 0.9)
Summary of the method: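 RUES2-GLR human pluripotent cells, seeded 24 h, then differentiated 48 h with two chemical exposures 24 h apart; 10-point series 1 nM - 200 uM. Fixed, nuclear-stained, imaged (5 fields/well); nuclei count as % change vs 0.2% DMSO.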

Measured: AC50

CC(C)(C)OC(=O)c1cccc(N)c1
inactive: [1] | [2] | [3] | [4] | [5] | [6] | [7]

C#CCC(Cc1cnc2nc(N)nc(N)c2n1)c1ccc(C(=O)N[C@@H](CCC(=O)O)C(=O)O)cc1 (some centres undefined)
active: [1] 0.245 µM | [2] 0.43 µM | [3] 0.301 µM | [4] 0.661 µM | [5] 0.385 µM | [6] 1.13 µM | [8] 0.538 µM | [7] 0.575 µM | [11] 0.44 µM | [13] 0.448 µM
inactive: [9] | THRB (gene 7068) [10] | THRB (gene 7068) [12]

CNC(=O)c1cc(Oc2ccc(NC(=O)Nc3ccc(Cl)c(C(F)(F)F)c3)cc2)ccn1
inactive: [1] | [3] | [5] | [8] | [7]
active: [2] 7.13 µM | [4] 5.52 µM | [6] 6.76 µM | [14] 0.815 µM | [15] 1.11 µM | [16] 0.609 µM | [17] 1.5 µM | [18] 1.45 µM | [19] 0.604 µM | [20] 4.31 µM | [21] 1.08 µM | [22] 29.3 µM | [23] 1.3 µM | [24] 184 µM

— PubChem BioAssay (EPA / NIEHS)
